In PubChem BioAssay:
The source made the active and inactive calls.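 How the source made its calls, unless noted: active means compound raises GLP1 secretion from the human gut endocrine cells, with no numeric limit stated; inactive means the rest.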 Positions of bridges follow the written chain, without caps; N, C: chain ends. Non-standard residues stand in square brackets, D forms with d. Residues, ends and D or L forms follow the SMILES beside them. hArg = N=C(N)NCCCC[C@H](N)C(=O)O; Mpa = O=C(O)CCS

Columns and labels:
[1] = stimulators of nuclear beta-catenin in C2C12, primary screen, imaging, WNT3A-conditioned medium, mouse C2C12, NPC library (AID 1117326; in the data active means nuclear beta-catenin stimulation mostly above about 4.2%, no sharp cut-off; inactive means mostly below about 10%; further: reference of the scale not given here); conditions: stronger effect = higher value
[2] = stimulators of insulin release from INS-1E, primary screen, cell-based, 5 mM glucose, NPC library (AID 1117329;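 active means compound raises insulin release from rat beta cells at 5 mM glucose, no numeric limit stated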; further: reference of the scale not given here); conditions: rat INS-1E insulin secretion, at 10 µM, stronger effect = higher value
[3] = growth inhibition of GSK3B-pretreated HCT116 cells – cell-based, CellTiter-Glo, 0.2 to 20 µM (AID 1117336;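 active means compounds lowering colon cancer cell viability after pretreatment blocking the GSK3B kinase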); conditions: HCT116 viability after GSK3B inhibitor, at 20 µM, stronger effect = higher value
[4] = inhibition of endothelial tube formation, primary screen, imaging, VEGF stimulated, CD31 staining, tube area, NPC library (AID 1117340;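 active means compound that reduces growth-factor-driven endothelial tube area in a mixed cell culture, no cutoff stated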); conditions: VEGF-stimulated ADSC/ECFC co-culture, at 10 µM, stronger effect = higher value
[5] = glucagon-like peptide 1 release enhancers, primary assay, NCI-H716 cell line, NPC library (AID 1117341); conditions: NCI-H716 cells, at 10 µM, stronger effect = higher value; further: reference of the scale not given here
[6] = HCT116 colon cancer cell growth inhibition, primary screen, CellTiter-Glo luminescence, NPC library (AID 1117342;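 active means compounds that lower survival of HCT116 colon cancer cells in the luminescence readout, no numeric limit stated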); conditions: at 20 µM (top of the series)
[7] = CellTiter-Glo luminescent readout of SW480 viability loss, NPC library primary (AID 1117343;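 active means compounds that lower viability of the colon cancer cells in the luminescence readout, with no numeric limit stated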); conditions: CellTiter-Glo luminescence; at 20 µM (top of the series)
[8] = decreased DLD-1 cellular survival, CellTiter-Glo luminescent readout, NPC compound collection, primary HTS (AID 1117346;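 active means compounds that lower survival of DLD-1 colon cancer cells in the luminescence readout, no cutoff given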); conditions: DLD-1 viability, CellTiter-Glo luminescence; at 20 µM (top of the series)

Row | SMILES | nuclear beta-catenin stimulation ([1]; at 10 µM) | nuclear beta-catenin stimulation ([1]; stimulation, at 2 µM) [%] | insulin secretion stimulation [2] | viability decrease [3] | tube area decrease [4] | GLP1 secretion stimulation [5] | inhibition of viability [6] | viability decrease (inhibition) [7] | viability decrease (inhibition) [8]
1 | CO[C@@H]1[C@@H](OC)[C@H](C)[C@@](O)(CC(=O)O)O[C@H]1[C@H](C)[C@H]1O[C@@]2(CC[C@@](C)([C@H]3CC[C@@](C)([C@@H]4O[C@@H]([C@H]5O[C@](C)(O)[C@H](C)C[C@@H]5C)C[C@@H]4OC4C[C@H](OC)[C@@H](OC)[C@H](C)O4)O3)O2)C[C@H](O)[C@H]1C (some centres undefined) | -1.1% (inactive) | 10.6 | 5.4% (inactive) | 79.8% (active) | 111% (active) | 15% (inactive) | 66.7% (active) | 128% (active) | 96.7% (active)
2 | Nc1ccc(C(=O)N2CC3CC(CN(Cc4ccccc4)C3)C2)cc1 | 3.2% (inactive) | 0.5 | 0.1% (inactive) | 1.2% (inactive) | -12.8% (inactive) | 1.7% (inactive) | 23.2% (inactive) | 9.4% (inactive) | 7.3% (inactive)
3 | Cc1[nH]cnc1-c1ccc(Cl)cc1 | 1.4% (inactive) | 1 | 0.25% (inactive) | 11.7% (inactive) | -1.2% (inactive) | 0.1% (inactive) | 17% (inactive) | -17.6% (inactive) | 3.8% (inactive)
4 | Clc1ccccc1-c1nc(-c2ccncc2)no1 | -0.3% (inactive) | 0.5 | -2.3% (inactive) | 3.6% (inactive) | 23.5% (inactive) | -2.9% (inactive) | 18.1% (inactive) | 8.4% (inactive) | -2.9% (inactive)
5 | COC(=O)c1ccc(NC(C)=O)cc1OC | -0.5% (inactive) | -1.4 | -1.4% (inactive) | 13.4% (inactive) | -3.1% (inactive) | -1.8% (inactive) | 1.7% (inactive) | -18.6% (inactive) | -4.9% (inactive)
6 | C=CC[N+]1([C@H]2C[C@H]3[C@@H]4CC[C@H]5C[C@H](OC(C)=O)[C@@H](N6CCCCC6)C[C@]5(C)[C@H]4CC[C@]3(C)[C@H]2OC(=O)CC)CCCCC1 | -0.1% (inactive) | -2.6 | 1.45% (inactive) | 27.6% (inactive) | -8.7% (inactive) | 8.2% (inactive) | 32.5% (inactive) | 23.4% (inactive) | -2.8% (inactive)
7 | O=C(O)C(Cc1cc(I)c(O)c(I)c1)c1ccccc1 (centres undefined) | 1.5% (inactive) | 0.8 | -0.6% (inactive) | 36.8% (inactive) | -29.6% (inactive) | -0.7% (inactive) | 40.4% (inactive) | 50.4% (active) | 14.4% (inactive)
8 | CC(C)=CCNc1ncnc2c1ncn2[C@@H]1O[C@H](CO)[C@@H](O)[C@H]1O | 4.6% (inactive) | 1.9 | 1.8% (inactive) | 109% (active) | 106% (active) | 0.8% (inactive) | 111% (active) | 110% (active) | 101% (active)
9 | NC[C@@H]1O[C@H](O[C@H]2[C@H](O)[C@H](O[C@H]3[C@@H](O)[C@H](N)C[C@H](N)[C@H]3O[C@H]3O[C@H](CN)[C@H](O)[C@H](O)[C@H]3N)O[C@@H]2CO)[C@@H](N)[C@@H](O)[C@@H]1O | -0.3% (inactive) | 0.4 | 3.2% (inactive) | -8.9% (inactive) | -22.4% (inactive) | 63.5% (active) | 9% (inactive) | 31.1% (inactive) | 5% (active)
10 | NC(=O)[C@@H]1CSSCCC(=O)N[C@@H](CCCCN=C(N)N)C(=O)NCC(=O)N[C@@H](CC(=O)O)C(=O)N[C@@H](Cc2c[nH]c3ccccc23)C(=O)N2CCC[C@H]2C(=O)N1 ([Mpa][hArg]GDWPC-NH2; disulfide 1-7) | 3.6% (inactive) | 5.8 | 3.95% (inactive) | 19.6% (inactive) | 79.4% (active) | -2.7% (inactive) | 9.3% (inactive) | 0.7% (inactive) | 0.2% (inactive)
11 | OCC=Cc1ccccc1 | -2.6% (inactive) | -1 | 9.1% (inactive) | -8.2% (inactive) | 0.4% (inactive) | -1.9% (inactive) | -0.4% (inactive) | -0.8% (inactive) | -7.9% (inactive)
12 | CN1CCN(C(=O)C2CCCCC2)CC1 | 0% (inactive) | -0.3 | 4.2% (inactive) | -2.7% (inactive) | -5.2% (inactive) | 5.1% (inactive) | 12% (inactive) | 28.1% (inactive) | 11.9% (inactive)
13 | COC(=O)c1cc(S(C)(=O)=O)ccc1OC | 1% (inactive) | 3.6 | 2% (inactive) | -2.3% (inactive) | -4.1% (inactive) | -1.3% (inactive) | 6.4% (inactive) | -3.4% (inactive) | -1.9% (inactive)
14 | CCCc1c2oc(C(=O)O)cc(=O)c2cc2c(=O)cc(C(=O)O)n(CC)c12 | -1.6% (inactive) | -1 | 2.6% (inactive) | 7.4% (inactive) | -19.4% (inactive) | -2.3% (inactive) | 18.2% (inactive) | 34.6% (inactive) | 15.2% (inactive)
15 | COC(=O)C(CN)c1c[nH]c2ccc(OC)cc12 (centres undefined) | -2.2% (inactive) | -1 | 2.3% (inactive) | -18.2% (inactive) | 5.7% (inactive) | 7.7% (inactive) | 8.5% (inactive) | 19.4% (inactive) | 16.7% (inactive)
16 | O=S(O)CO | 2.1% (inactive) | 0.9 | 0.6% (inactive) | -7.1% (inactive) | 9.9% (inactive) | -1.1% (inactive) | -0.4% (inactive) | -0.9% (inactive) | 2.7% (inactive)

Row | SMILES | nuclear beta-catenin stimulation ([1]; at 10 µM) | nuclear beta-catenin stimulation ([1]; stimulation, at 2 µM) [%] | insulin secretion stimulation [2] | viability decrease [3] | tube area decrease [4] | GLP1 secretion stimulation [5] | inhibition of viability [6] | viability decrease (inhibition) [7] | viability decrease (inhibition) [8]
17 | CC(C)(C)c1nnc(NS(=O)(=O)c2ccccc2)s1 | 0.7% (inactive) | 1.5 | 33.5% (active) | -0.1% (inactive) | 17.7% (inactive) | -0.5% (inactive) | -5.8% (inactive) | -1.2% (inactive) | -7% (inactive)
18 | O=C(O)c1cc(=O)c2c3nc4ccccc4oc-3cc(=O)c2[nH]1 | -0.4% (inactive) | -0.7 | -0.1% (inactive) | 10.4% (inactive) | 16.6% (inactive) | -7.4% (inactive) | -31.1% (inactive) | 17.8% (inactive) | -15.6% (inactive)
19 | CCN1CCN(C(=O)N[C@@H](C(=O)N[C@@H]2C(=O)N3[C@@H]2SC(C)(C)[C@H]3C(=O)O)c2ccccc2)C(=O)C1=O | 0.2% (inactive) | 0.9 | -0.5% (inactive) | -21.3% (inactive) | -12.7% (inactive) | -0.4% (inactive) | 23.9% (inactive) | 8.3% (inactive) | -5.2% (inactive)
20 | CCCCOC(=O)CCCCCCCCC(=O)OCCCC | 1.4% (inactive) | 1 | 2.4% (inactive) | 10.4% (inactive) | 3.7% (inactive) | 1.9% (inactive) | 13.3% (inactive) | -9.1% (inactive) | 7.6% (inactive)
21 | O=C(O)c1[nH]n(-c2ccc(S(=O)(=O)O)cc2)c(=O)c1N=Nc1ccc(S(=O)(=O)O)cc1 | 1.7% (inactive) | -1.1 | 2.7% (inactive) | -3.9% (inactive) | -8.4% (inactive) | -3% (inactive) | 4.2% (inactive) | -14% (inactive) | 6.5% (inactive)
22 | CCOC(=O)C1=C(O)c2ccccc2S(=O)(=O)N1C | -1.5% (inactive) | -0.7 | 0.9% (inactive) | -6% (inactive) | -19.5% (inactive) | -4% (inactive) | 10.3% (inactive) | 12% (inactive) | 4.2% (inactive)
23 | Cc1c(I)c(=O)n(-c2ccccc2)n1C | -0.6% (inactive) | 0.4 | 0.4% (inactive) | -4.55% (inactive) | 1.2% (inactive) | 0.6% (inactive) | -8.9% (inactive) | 26.3% (inactive) | 33.4% (inactive)
24 | Nc1nc2ccccc2n1Cc1ccc(F)cc1 | 0.8% (inactive) | -2 | 0.8% (inactive) | 56.4% (active) | 15.1% (inactive) | -0.6% (inactive) | 74.9% (active) | 84% (active) | 43% (inactive)
25 | CO/N=C(/C(=O)N[C@@H]1C(=O)N2C(C(=O)[O-])=C(C[n+]3ccn4ncccc43)CS[C@H]12)c1nsc(N)n1 | 2% (inactive) | -1 | 3.45% (inactive) | 16.4% (inactive) | -10.7% (inactive) | -1.2% (inactive) | -21.9% (inactive) | -3.8% (inactive) | -6.6% (inactive)
26 | O=C(/C=C/c1ccc(O)c(O)c1)O[C@@H]1C[C@@](OC(=O)/C=C/c2ccc(O)c(O)c2)(C(=O)O)C[C@@H](O)[C@@H]1O | 0.7% (inactive) | 0.9 | -0.6% (inactive) | -72.8% (inactive) | 8.1% (inactive) | 3.7% (inactive) | 6.6% (inactive) | 6.5% (inactive) | -13.6% (inactive)
27 | c1ccc2sc(SN3CCOCC3)nc2c1 | 0.5% (inactive) | 2.1 | -2.6% (inactive) | 2.05% (inactive) | 18.9% (inactive) | -0.9% (inactive) | -10.4% (inactive) | 110% (active) | 6.4% (inactive)
28 | CC12CCC(C[N+](C)(CCC[N+](C)(C)C)C1)C2(C)C (centres undefined) | -0.5% (inactive) | 0 | -2.5% (inactive) | -7.9% (inactive) | -11.3% (inactive) | -3.2% (inactive) | -7.3% (inactive) | 7.3% (inactive) | -4% (inactive)
29 | CCOC(=O)Cn1cccc1-c1nc(-c2ccc(OC)cc2)c(-c2ccc(OC)cc2)s1 | -0.6% (inactive) | -1.4 | 1.9% (inactive) | 35.5% (inactive) | 6.7% (inactive) | -0.1% (inactive) | 46% (inactive) | 88.2% (active) | 77.5% (active)
30 | Oc1ccccc1 | -0.4% (inactive) | 0.2 | -0.2% (active) | -6.9% (inactive) | -36.6% (inactive) | 0.5% (inactive) | -11.1% (inactive) | 42.7% (inactive) | 0.9% (inactive)
31 | NC(=O)CC[C@@H]1NC(=O)[C@H](Cc2ccccc2)NC(=O)[C@H](Cc2ccc(O)cc2)NC(=O)CCSSC[C@@H](C(=O)N2CCC[C@H]2C(=O)N[C@@H](CCCN=C(N)N)C(=O)NCC(N)=O)NC(=O)[C@H](CC(N)=O)NC1=O | -0.6% (inactive) | -1.2 | 0.8% (inactive) | 8.4% (inactive) | 3.9% (inactive) | 2.4% (inactive) | 1% (inactive) | 1.3% (inactive) | -0.2% (inactive)
